Only a selection was taken, and hits are over-represented in it overall.
LmPK inh: LmPK (Leishmania mexicana) enzyme inhibition; Q27686; purified LmPK, Kinase-Glo ATP luminescence, 1 h; Potency, µM (top dose mostly 57.5 µM), hits mostly inhibitors; 0.37% of 290,000 active; AID 1721
Target sequence (Q27686 whole entry, looked up): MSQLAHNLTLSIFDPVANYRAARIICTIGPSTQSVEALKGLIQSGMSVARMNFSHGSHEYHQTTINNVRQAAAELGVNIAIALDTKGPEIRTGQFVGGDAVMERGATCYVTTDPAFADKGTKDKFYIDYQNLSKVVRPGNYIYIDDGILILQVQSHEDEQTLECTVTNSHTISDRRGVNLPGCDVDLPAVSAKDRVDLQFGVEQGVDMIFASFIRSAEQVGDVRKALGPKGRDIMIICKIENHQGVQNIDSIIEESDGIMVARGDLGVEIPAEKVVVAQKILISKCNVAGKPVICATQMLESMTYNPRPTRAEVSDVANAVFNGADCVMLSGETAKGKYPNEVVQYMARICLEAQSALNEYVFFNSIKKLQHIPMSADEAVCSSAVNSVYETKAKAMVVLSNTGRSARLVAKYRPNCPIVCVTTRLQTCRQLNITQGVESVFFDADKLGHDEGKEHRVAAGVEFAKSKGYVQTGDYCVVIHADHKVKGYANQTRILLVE
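ATP generated from ADP (0.1 mM) and PEP (0.5 mM) by 0.1 nM LmPK over 1 h at room temperature (pH 7.2 imidazole buffer) was detected by coupled luciferase luminescence. Values were normalized to uninhibited and no-enzyme wells.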
Cycloheximide cs: affects cycloheximide protein synthesis inhibition readout, counter-screen; cell reporter, cycloheximide protein synthesis inhibition counterscreen; max response, %; 12% of 300,000 active; in the data active means max response mostly above about 13%, no sharp cut-off; inactive means mostly below about 14%; further: read at 38.3 µM for the half of the compounds with a filed dose
RE007 growth inh: less growth of the S. pombe RE007 Vpr strain; 0.21% of 360,000 active; Potency, µM (top dose mostly 92.2 µM), hits mostly inhibitors; S. pombe RE007 Vpr strain, BacTiter-Glo ATP luminescence, 24 h; active means well fitted falling curve with a large enough effect; inconclusive means small, poorly fitted or top-dose-only effect; inactive means no such curve, though single readings can be large or run the other way; further: nearly all actives have a fitted effect of over 50% in size
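Fission yeast strain RE007, carrying one chromosomally integrated HIV-1 vpr copy, was seeded at OD 0.01 in PMG+AL medium with 23 nL pinned compound. After 24 h at 30 °C and 99% humidity, viability was read by BacTiter-Glo luminescence.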
Tb PYK inh: T. brucei pyruvate kinase inhibition. Potency, µM (series often up to 76.8 µM), usual class: inhibitors. TbPYK enzyme, Kinase-Glo Plus ATP luminescence, 45 min. 0.12% of 410,000 active. AID 624173; further: nearly all actives have a fitted effect of over 50% in size
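Readout: single end-point luminescence (Kinase-Glo Plus, 10 min). Reaction conditions were TbPYK/substrate plus 130 uM ADP, 45 min at RT, pH 7.2 TEA buffer. No-enzyme wells served as controls, and data were normalized before concentration-response fitting.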
Shiga toxin inh: inhibitors of Shiga toxin in Vero cells; Vero cells, Shiga toxin protein synthesis inhibition reporter; inhibition, % at 38.7 µM; 9.2% of 290,000 active; in the data active means inhibition mostly above about 28%, no sharp cut-off; inactive means mostly below about 43%
Giardia FBPA inh-1: Giardia lamblia aldolase inhibition; 0.71% of 290,000 active; A8B2U2; Potency, µM (titrated, usually from 59.6 µM), actives largely listed as inhibitors; purified Giardia FBPA; further: nearly all actives have a fitted effect of over 55% in size
Target sequence (A8B2U2 whole entry, looked up): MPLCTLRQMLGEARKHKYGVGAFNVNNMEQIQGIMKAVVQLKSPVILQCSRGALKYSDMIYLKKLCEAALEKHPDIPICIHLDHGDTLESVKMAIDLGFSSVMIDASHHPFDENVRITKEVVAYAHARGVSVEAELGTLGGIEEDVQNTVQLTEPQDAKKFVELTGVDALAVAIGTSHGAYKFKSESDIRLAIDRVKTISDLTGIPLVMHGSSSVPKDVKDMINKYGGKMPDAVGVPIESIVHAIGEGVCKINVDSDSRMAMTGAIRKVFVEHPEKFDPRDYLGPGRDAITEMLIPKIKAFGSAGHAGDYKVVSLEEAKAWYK
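Giardia FBPA (40 nM reagent) was preincubated 10 min at RT with compound (up to 57.5 uM final), then substrate plus GAPDH/TPI/NAD/arsenate coupling system with diaphorase/resazurin was added; resorufin fluorescence (525/598 nm) was read after 20 min.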
Giardia growth: Giardia lamblia growth inhibition | Giardia lamblia trophozoite growth inhibition | Potency, µM (doses to about 57.5 µM), hits mostly inhibitors | shares compounds with Giardia FBPA inh-1 | 5% of 1,500 active | AID 2785;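 further: trophozoites exposed to compound for 48 h at 37 °C; nearly all actives have a fitted effect of over 70% in size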
Mammal cell tox: counter-screen for Giardia aldolase inhibitors: mammalian cell toxicity. shares compounds with Giardia FBPA inh-1. mammalian cell viability counter-screen, qHTS. Potency, µM (series often up to 57.5 µM), most hits filed as inhibitors. 4% of 1,500 active;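 further: Chinese hamster ovary cells used as mammalian cytotoxicity surrogate; viability measured as cellular ATP by luminescence; compound exposure lasted 48 h before reading; nearly all actives have a fitted effect of over 60% in size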
Giardia FBPA inh-2: confirmation of Giardia fructose-bisphosphate aldolase inhibitors; shares compounds with Giardia FBPA inh-1; purified Giardia aldolase enzyme activity, qHTS; Potency, µM (top dose mostly 57.5 µM), most hits filed as inhibitors; 5% of 1,500 active; further: nearly all actives have a fitted effect of over 45% in size
Rabbit aldolase: selectivity test for Giardia aldolase inhibitors: rabbit aldolase; 4% of 1,500 active; Rabbit muscle FBPA enzyme inhibition, selectivity counter-screen; shares compounds with Giardia FBPA inh-1; Potency, µM (series often up to 57.5 µM), actives largely listed as inhibitors; further: nearly all actives have a fitted effect of over 60% in size
GAPDH coupling: counter-screen for Giardia aldolase inhibitors: GAPDH coupling enzyme; Potency, µM (doses to about 57.5 µM), hits mostly inhibitors; shares compounds with Giardia FBPA inh-1; GAPDH coupling enzyme counterscreen, biochemical, qHTS; AID 2795; 6% of 1,500 active; further: nearly all actives have a fitted effect of over 55% in size
Hits are given with their value; – = inactive; ? = inconclusive; · = not tested or not shown; ! = not confirmed by another sample; [ ] = remark or other dose. Unless noted, the call rests on the fitted dose curve; in most records, active means well fitted curve in the direction sought with a large enough effect; inconclusive means small, poorly fitted or top-dose-only effect, or another doubt; inactive means no such curve, though single readings can be large; an effect the other way counts as inactive or inconclusive.

SMILES	LmPK inh	Cycloheximide cs	RE007 growth inh	Tb PYK inh	Shiga toxin inh	Giardia FBPA inh-1	Giardia growth	Mammal cell tox	Giardia FBPA inh-2	Rabbit aldolase	GAPDH coupling
Cc1nnsc1C(=O)Nc1ccc(Cl)cc1	–	–	–	–	–	–	·	·	·	·	·
O=C(O)CN(CCN(CC(=O)O)CC(=O)O)CCN(CC(=O)O)CC(=O)O	·	·	·	–	·	7.9µM!	?	–	?	–	–
CCNC(=O)C1CCCN1C(=O)C(CCCN=C(N)N)NC(=O)C(CC(C)C)NC(=O)C(Cc1cn(Cc2ccccc2)cn1)NC(=O)C(Cc1ccc(O)cc1)NC(=O)C(CO)NC(=O)C(Cc1c[nH]c2ccccc12)NC(=O)C(Cc1cnc[nH]1)NC(=O)C1CCC(=O)N1 (stereo not given)	–	–	–	–	–	10µM	–	–	–	–	–
Cc1cccc(-n2c(=O)c3ccccc3n(Cc3ccccc3)c2=O)c1	·	·	·	–	·	·	·	·	·	·	·
Brc1ccc(CN2CCN(Cc3c[nH]c4ccccc34)CC2)cc1	–	–	–	–	–	14µM	20µM	–	–	–	–
COc1ccc(CCn2c(NN)nc3c2c(=O)[nH]c(=O)n3C)cc1	–	–	–	–	–	5µM	–[10.4 µM]	–	32µM	?	25µM
Cc1nc2ccccc2oc1=O	·	·	·	·	·	–	·	·	·	·	·
Nc1cc2nc3ccccc3oc-2cc1=O	–	28	63µM	–	42	18µM	–[10.4 µM]	–	?	–	?
CC1(C)CC(=O)C(N=Nc2ccc(F)cc2)=C(O)C1	–	–	–	–	–	–	·	·	·	·	·
O=[N+]([O-])c1cc2c(cc1CN1CCN(CCOCCO)CC1)OCO2	–	–	–	–	–	10µM	–[10.4 µM]	–	–	–	–
COc1ccc(CCNC(=O)C2CCN(C(=O)c3ccc(Cl)cc3)CC2)cc1	–	–	–	–	–	–	·	·	·	·	·
O=C(Nc1nc(-c2ccccn2)cs1)c1ccco1	–	54	?	–	89	16µM	?	40µM	–	–	–
CCc1ccc(CN2CCN(C(=O)c3ccco3)CC2)cc1	–	–	–	–	–	28µM	–	–	–	–	–
CC(C)C[C@@H](CC(=O)N[C@@H](CCC(=O)O)CC(=O)O)NC(=O)[C@@H]1CNCC[C@H]1NC(=O)C[C@H](CCCN)NC(=O)C[C@H](CO)NC(=O)[C@@H]1CCCC[C@H]1N	·	·	·	·	·	–	·	·	·	·	·
CCc1ccc(CNC(=O)C(CC)n2nc(C)c3c(C)n(-c4ccccc4)nc3c2=O)cc1 (stereo not given)	·	·	·	–	·	·	·	·	·	·	·
Cc1ccc(NC(=O)c2oc3c(c2C)-c2[nH]ncc2CC3)c(Cl)c1	·	·	·	–	·	·	·	·	·	·	·
COc1cccc(CNc2ncnc3onc(-c4ccc(F)cc4)c23)c1	·	·	·	–	·	·	·	·	·	·	·
COc1cc2oc(=O)c(CC(=O)NCCc3ccccc3)c(C)c2cc1Cl	·	·	·	–	·	·	·	·	·	·	·
COc1ccc(CCn2c(NN=C(C)C)nc3c2c(=O)[nH]c(=O)n3C)cc1	–	–	–	–	–	2.8µM	–	–	13µM	?	14µM
COc1ccc(NC(=S)NCCCN2CCCC2)cc1Cl	–	–	–	–	–	8.9µM	?	32µM	?	–	?
O=C(N/N=C/c1cc(Br)c(Br)o1)c1ccc2c(c1)OCCO2	–	28	–	–	60	13µM	–	–	–	–	–
CC(/C=N/n1c(-c2cc(C)[nH]n2)n[nH]c1=S)=C\c1ccco1	–	–	–	?	–	2.5µM	–	–	?	–	–
O=C(c1ccco1)N1CCN(Cc2cccc3ccccc23)CC1	–	–	–	–	–	16µM	?	–	–	–	–
O=C(c1ccco1)N1CCC2(CCCN(C(c3ccccc3)c3ccccc3)C2)CC1	·	·	·	–	·	–	·	·	·	·	·
O=C(N/N=C/c1cc(Br)c(Br)o1)c1cccnc1	–	–	–	–	–	?	·	·	·	·	·
SMILES	LmPK inh	Cycloheximide cs	RE007 growth inh	Tb PYK inh	Shiga toxin inh	Giardia FBPA inh-1	Giardia growth	Mammal cell tox	Giardia FBPA inh-2	Rabbit aldolase	GAPDH coupling
CC(N)[C@H](O)c1ccc(O)c(O)c1 (stereo not given in full)	·	–	·	·	–	?	·	·	·	·	·
S=C(NCc1ccccc1Cl)NC1CCCC1	–	–	–	–	–	–	·	·	·	·	·
CCCCCCNC(=O)N[C@@H](C(=O)NCCC[C@H]1CN2C(=NC[C@@H]2Cc2ccccc2)N1CCc1cccc(OC)c1)C(C)C	–	–	?	?	–	–	·	·	·	·	·
Cn1c(=S)c2[nH]c(SCCN3CCCC3)nc2n(C)c1=O	–	–	·	–	–	11µM	–[10.4 µM]	–	–	–	–
CC(=O)c1c(C)nc(-c2ccc(Cl)cc2)nc1N	–	44	–	–	96	5µM	–	–	–	–	–
COc1ccc(OC)c(-n2c(=O)[nH]c3cc(C(=O)NCCc4ccc(OC)c(OC)c4)ccc3c2=O)c1	·	·	·	–	·	·	·	·	·	·	·
c1ccc(-c2noc(-c3ccccc3-c3ccccc3)n2)cc1	–	–	–	–	–	–	·	·	·	·	·
COc1ccc(-c2nnc(SCC(=O)NCCc3ccc(OC)c(OC)c3)nc2-c2ccc(OC)cc2)cc1	·	·	·	–	·	·	·	·	·	·	·
Cc1ccc(Cn2cc(/C=C(/C#N)C(=O)Nc3cccc(Cl)c3)c3ccccc32)cc1	·	·	·	–	·	·	·	·	·	·	·
Cc1nc(NC(=O)CN2CC(C)OC(C)C2)sc1C(=O)N(C)C (stereo not given)	–	–	–	–	–	11µM	–	–	–	–	–
CC(C)c1ccc(Nc2ncnc3onc(-c4ccc(F)cc4)c23)cc1	·	·	·	–	·	·	·	·	·	·	·
COc1ccc(-c2oc(=O)c3cc(OC)c(OC)cc3c2-c2ccc3c(c2)OCO3)cc1	·	·	–	–	·	·	·	·	·	·	·
COCCN(C(=S)Nc1ccc(OC)c(Cl)c1)C1CCN(C(C)C)CC1	–	–	–	–	–	11µM	?	–	–	–	–
O=C(Nc1ccc(F)cc1F)c1cc(=O)n(-c2ccccc2)c(=O)[nH]1	–	–	–	–	–	7.9µM	–	–	–	–	–
C/C(CS(=O)(=O)c1ccc(Cl)c(Cl)c1)=N/NC(N)=S	–	–	–	–	–	?	·	·	·	·	·
COc1ccc(C2CC(c3ccccc3)Oc3cc(OC)ccc32)cc1 (stereo not given)	·	–	·	·	–	?	·	·	·	·	·
CCC(C)NC(=O)Cn1c(=O)n(CCCC(=O)NCc2ccc(C)cc2)c(=O)c2ccccc21 (stereo not given)	·	·	·	–	·	·	·	·	·	·	·
O=C(Nc1ccccc1)N1CCC2(CC1)CCN(S(=O)(=O)c1ccccc1)CC2	·	·	·	–	·	–	·	·	·	·	·
COc1cccc(CN2CC=C(c3ccc(F)cc3)CC2)c1	–	–	–	–	–	?	·	·	·	·	·

Bioassay records: PubChem BioAssay, National Center for Advancing Translational Sciences (NCATS)
